# Data from the supplement of paper PMC6089552.
# Screen size: about 3,200 compounds; about 300 (9.4%) showed activity. The sample holds actives, similar compounds and a random draw of the others, so the mix is not that of the screen. Unmarked numbers belong to inactive results.
# Test system: A673/TR/shEF
# Assay: cell viability (LOESS-normalised, relative to median of negative controls) (log2 ratio); higher = more viable cells (less compound effect), active = hit call of the paper (over 3 MAD below the median)
# Conditions: treatment time: 72 h
# Summary of the method: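 Viability of A673/TR/shEF Ewing sarcoma cells was determined by CellTiter-Glo luminescence. The cells, at 1,500 per well in 384-well plates, were grown with or without doxycycline from 24 h before compound addition to switch on EWS-FLI1 shRNA knockdown, then exposed for three days to library compounds at two or more concentrations or to DMSO controls. Signals were LOESS-corrected plate by plate, normalised to the negative-control median and log2-transformed.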
# [1] = 0.25 µM, library screen: screen1, EWS-FLI1 expression: high (no doxycycline)
# [2] = 0.25 µM, library screen: screen1, EWS-FLI1 expression: low (doxycycline-induced shRNA knockdown)
# [3] = 2.5 µM, library screen: screen1, EWS-FLI1 expression: high (no doxycycline)
# [4] = 2.5 µM, library screen: screen1, EWS-FLI1 expression: low (doxycycline-induced shRNA knockdown)
# [5] = 0.025 µM, library screen: screen2, EWS-FLI1 expression: high (no doxycycline)
# [6] = 0.025 µM, library screen: screen2, EWS-FLI1 expression: low (doxycycline-induced shRNA knockdown)
# [7] = 0.103 µM, library screen: screen3, EWS-FLI1 expression: high (no doxycycline)
# [8] = 0.103 µM, library screen: screen3, EWS-FLI1 expression: low (doxycycline-induced shRNA knockdown)
# [9] = 0.25 µM, library screen: screen2, EWS-FLI1 expression: high (no doxycycline)
# [10] = 0.25 µM, library screen: screen2, EWS-FLI1 expression: low (doxycycline-induced shRNA knockdown)
# [11] = 0.308 µM, library screen: screen3, EWS-FLI1 expression: high (no doxycycline)
# [12] = 0.308 µM, library screen: screen3, EWS-FLI1 expression: low (doxycycline-induced shRNA knockdown)
# [13] = 0.926 µM, library screen: screen3, EWS-FLI1 expression: high (no doxycycline)
# [14] = 0.926 µM, library screen: screen3, EWS-FLI1 expression: low (doxycycline-induced shRNA knockdown)
# [15] = 2.5 µM, library screen: screen2, EWS-FLI1 expression: high (no doxycycline)
# [16] = 2.5 µM, library screen: screen2, EWS-FLI1 expression: low (doxycycline-induced shRNA knockdown)
# [17] = 2.8 µM, library screen: screen3, EWS-FLI1 expression: high (no doxycycline)
# [18] = 2.8 µM, library screen: screen3, EWS-FLI1 expression: low (doxycycline-induced shRNA knockdown)
# [19] = 8.3 µM, library screen: screen3, EWS-FLI1 expression: high (no doxycycline)
# [20] = 8.3 µM, library screen: screen3, EWS-FLI1 expression: low (doxycycline-induced shRNA knockdown)
# [21] = 25 µM, library screen: screen2, EWS-FLI1 expression: high (no doxycycline)
# [22] = 25 µM, library screen: screen2, EWS-FLI1 expression: low (doxycycline-induced shRNA knockdown)
# [23] = 25 µM, library screen: screen3, EWS-FLI1 expression: high (no doxycycline)
# [24] = 25 µM, library screen: screen3, EWS-FLI1 expression: low (doxycycline-induced shRNA knockdown)
smiles,measurement,setting,value
C[C@@H]1CC[C@@]2(OC1)O[C@H]1C[C@H]3[C@@H]4CC[C@@H]5C[C@@H](O)CC[C@]5(C)[C@H]4CC[C@]3(C)[C@H]1[C@@H]2C,cell viability (log2),[1],0.0641
same,cell viability (log2),[2],0.0518
same,cell viability (log2),[3],0.077
same,cell viability (log2),[4],0.0287
CSc1nnc(-c2ccccc2)c(-c2ccccc2)n1,cell viability (log2),[1],0.103
same,cell viability (log2),[2],0.00324
same,cell viability (log2),[3],0.0984
same,cell viability (log2),[4],0.0395
COc1cc(OC)c2c(c1)O[C@H](c1cc(OC)c(OC)c(OC)c1)[C@H](OC(=O)c1cc(OC)c(OC)c(OC)c1)C2,cell viability (log2),[1],0.0414
same,cell viability (log2),[2],0.0159
same,cell viability (log2),[3],0.0705
same,cell viability (log2),[4],-0.00627
CC1OC(OC2C(O)COC(OC3C(C)OC(OC4C(OC(=O)C56CCC(C)(C)CC5C5=CCC7C8(C)CCC(OC9OC(CO)C(O)C(O)C9O)C(C)(C)C8CCC7(C)C5(C)CC6O)OCC(O)C4O)C(O)C3O)C2O)C(O)C(O)C1O (centres undefined),cell viability (log2),[1],0.0486
same,cell viability (log2),[2],0.0258
same,cell viability (log2),[3],0.0372
same,cell viability (log2),[4],0.223
COC(=O)c1c(C)c2c(c(C)c1OC)OC(=O)c1c(C)c(Cl)c(OC)c(Cl)c1O2,cell viability (log2),[1],0.0616
same,cell viability (log2),[2],0.043
same,cell viability (log2),[3],0.0828
same,cell viability (log2),[4],0.0347
O=c1[nH]c(=O)n([C@H]2C[C@H](O)[C@@H](CO)O2)cc1F,cell viability (log2),[5],0.0911
same,cell viability (log2),[6],0.0185
same,cell viability (log2),[7],0.0528
same,cell viability (log2),[8],0.0374
same,cell viability (log2),[1],-1.07 (active)
same,cell viability (log2),[2],0.23
same,cell viability (log2),[9],-0.231 (active)
same,cell viability (log2),[10],0.103
same,cell viability (log2),[11],-0.266 (active)
same,cell viability (log2),[12],0.079
same,cell viability (log2),[13],-0.534 (active)
same,cell viability (log2),[14],0.0595
same,cell viability (log2),[3],-1.48 (active)
same,cell viability (log2),[4],0.156
same,cell viability (log2),[15],-0.805 (active)
same,cell viability (log2),[16],0.138
same,cell viability (log2),[17],-0.621 (active)
same,cell viability (log2),[18],0.0813
same,cell viability (log2),[19],-0.85 (active)
same,cell viability (log2),[20],0.0595
same,cell viability (log2),[21],-0.944 (active)
same,cell viability (log2),[22],-0.0409
same,cell viability (log2),[23],-1.03 (active)
same,cell viability (log2),[24],0.0541
Cc1cn([C@@H]2C[C@@H](O)[C@H](CO)O2)c(=O)[nH]c1=O,cell viability (log2),[7],0.207
same,cell viability (log2),[8],0.0457
same,cell viability (log2),[11],0.0611
same,cell viability (log2),[12],0.118
same,cell viability (log2),[13],0.128
same,cell viability (log2),[14],0.0817
same,cell viability (log2),[17],0.203
same,cell viability (log2),[18],0.115
same,cell viability (log2),[19],0.177
same,cell viability (log2),[20],0.101
same,cell viability (log2),[23],0.139
same,cell viability (log2),[24],0.167
O=c1[nH]c(=O)n([C@H]2C[C@H](O)[C@@H](CO)O2)cc1/C=C/Br,cell viability (log2),[9],0.184
same,cell viability (log2),[10],0.138
same,cell viability (log2),[15],0.072
same,cell viability (log2),[16],0.108
CCCCCOC(=O)Nc1nc(=O)n([C@@H]2O[C@H](C)[C@@H](O)[C@H]2O)cc1F,cell viability (log2),[7],0.057
same,cell viability (log2),[8],0.111
same,cell viability (log2),[11],0.147
same,cell viability (log2),[12],0.143
same,cell viability (log2),[13],0.154
same,cell viability (log2),[14],0.121
same,cell viability (log2),[17],0.179
same,cell viability (log2),[18],0.14
same,cell viability (log2),[19],0.166
same,cell viability (log2),[20],0.0924
same,cell viability (log2),[23],0.195
same,cell viability (log2),[24],0.124
O=c1[nH]c(=O)n([C@H]2C[C@H](O)[C@@H](CO)O2)cc1Br,cell viability (log2),[9],0.238
same,cell viability (log2),[10],0.0517
same,cell viability (log2),[15],0.037
same,cell viability (log2),[16],0.0646
CCc1cn([C@H]2C[C@H](O)[C@@H](CO)O2)c(=O)[nH]c1=O,cell viability (log2),[5],0.0952
same,cell viability (log2),[6],0.0914
same,cell viability (log2),[1],0.152
same,cell viability (log2),[2],0.0662
same,cell viability (log2),[9],0.0236
same,cell viability (log2),[10],0.0662
same,cell viability (log2),[3],0.079
same,cell viability (log2),[4],0.152
same,cell viability (log2),[15],0.176
same,cell viability (log2),[16],0.0177
same,cell viability (log2),[21],-0.0289
same,cell viability (log2),[22],0.0946
Cc1cn([C@H]2C=C[C@@H](CO)O2)c(=O)[nH]c1=O,cell viability (log2),[7],-0.00295
same,cell viability (log2),[8],0.0515
same,cell viability (log2),[9],0.197
same,cell viability (log2),[10],0.032
same,cell viability (log2),[11],-0.0178
same,cell viability (log2),[12],0.0223
same,cell viability (log2),[13],0.0714
same,cell viability (log2),[14],0.0163
same,cell viability (log2),[15],0.101
same,cell viability (log2),[16],0.0899
same,cell viability (log2),[17],0.0507
same,cell viability (log2),[18],0.0197
same,cell viability (log2),[19],0.102
same,cell viability (log2),[20],0.0821
same,cell viability (log2),[23],0.0208
same,cell viability (log2),[24],0.0668
Cc1cn([C@H]2C[C@H](N=[N+]=[N-])[C@@H](CO)O2)c(=O)[nH]c1=O,cell viability (log2),[5],0.0606
same,cell viability (log2),[6],0.0603
same,cell viability (log2),[1],-0.142 (active)
same,cell viability (log2),[2],-0.108
same,cell viability (log2),[9],0.183
same,cell viability (log2),[10],0.0909
same,cell viability (log2),[3],-1.07 (active)
same,cell viability (log2),[4],-0.798 (active)
same,cell viability (log2),[15],0.12
same,cell viability (log2),[16],0.103
same,cell viability (log2),[21],0.0992
same,cell viability (log2),[22],0.0558
C[C@H]1O[C@@H](n2cc(F)c(=O)[nH]c2=O)[C@H](O)[C@@H]1O,cell viability (log2),[5],0.0333
same,cell viability (log2),[6],0.0231
same,cell viability (log2),[1],-0.21 (active)
same,cell viability (log2),[2],0.08
same,cell viability (log2),[9],-0.00269
same,cell viability (log2),[10],0.0834
same,cell viability (log2),[3],-1.24 (active)
same,cell viability (log2),[4],-0.0424
same,cell viability (log2),[15],-0.257 (active)
same,cell viability (log2),[16],0.0331
same,cell viability (log2),[21],-2.97 (active)
same,cell viability (log2),[22],-0.654 (active)
O=c1[nH]c(=O)n([C@H]2C[C@H](O)[C@@H](CO)O2)cc1C(F)(F)F,cell viability (log2),[7],0.105
same,cell viability (log2),[8],0.105
same,cell viability (log2),[1],-0.0346
same,cell viability (log2),[2],0.0988
same,cell viability (log2),[11],0.134
same,cell viability (log2),[12],0.147
same,cell viability (log2),[13],0.108
same,cell viability (log2),[14],0.0588
same,cell viability (log2),[3],0.0509
same,cell viability (log2),[4],0.029
same,cell viability (log2),[17],0.0746
same,cell viability (log2),[18],0.0921
same,cell viability (log2),[19],0.0584
same,cell viability (log2),[20],0.048
same,cell viability (log2),[23],-0.362 (active)
same,cell viability (log2),[24],0.124
